D1 antag: human D1 dopamine receptor antagonism; AID 504652; activity change, negative = inhibition, % at 10 µM; actives 3.2% (n = 360,000); HEK293 TREx D1 cells, calcium flux, dopamine EC80; stronger effect = lower value; P21728; in the data active means activity change below about -30%
Target sequence (P21728 whole entry, looked up): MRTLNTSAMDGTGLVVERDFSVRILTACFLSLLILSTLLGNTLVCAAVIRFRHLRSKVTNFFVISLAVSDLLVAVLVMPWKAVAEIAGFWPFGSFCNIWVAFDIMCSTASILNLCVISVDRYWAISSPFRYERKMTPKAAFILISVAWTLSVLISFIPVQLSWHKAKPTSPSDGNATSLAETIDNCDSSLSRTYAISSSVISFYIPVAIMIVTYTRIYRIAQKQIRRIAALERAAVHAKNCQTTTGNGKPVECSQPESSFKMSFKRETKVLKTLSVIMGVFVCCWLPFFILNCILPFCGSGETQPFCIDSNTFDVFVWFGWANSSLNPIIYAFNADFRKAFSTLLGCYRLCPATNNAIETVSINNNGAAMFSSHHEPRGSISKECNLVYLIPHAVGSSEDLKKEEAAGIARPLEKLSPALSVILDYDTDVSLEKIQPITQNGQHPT
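Kinetic fluorescence of a calcium dye serves as the read-out. D1-expressing Hek293 Trex cells, induced overnight at 30 C, are exposed to compound for 180 s before an EC80 dopamine addition, then read 180 s further.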
D1 agonist: human D1 receptor agonism; actives 1% (n = 360,000); P21728; activation, % at 2 µM; HEK293 T-REx D1 cells, calcium flux, agonist mode
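Tetracycline-induced HEK293 TREx D1 cells, force-coupled to calcium signalling, were dye-loaded with a no-wash calcium kit. Compound was pin-added after a 10 s baseline. Fluorescence was read kinetically at 1 cycle/s for 180 s, with calcium rises flagged as agonism.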
TRHR ag: TRH receptor (human) agonism | TRHR cells, calcium flux fluo-8, FDSS agonist mode | activation, % at 2 µM | actives 0.18% (n = 360,000) | AID 493084
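TRHR-expressing cells loaded with fluo-8 calcium dye; 23 nL library compound pin-transferred, kinetic FDSS fluorescence (Ex 480/Em 530) recorded about 180 s for agonist-induced calcium release, before a 10 nM TRH EC20 addition for potentiator mode.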
TRHR enhancer: allosterically enhances the human TRH receptor; AID 493056; TRHR cells, fluo-8 calcium fluorescence, EC20 TRH enhancement; P34981; enhancement, % at 2 µM; actives 0.66% (n = 360,000); in the data active means enhancement above about 30%
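TRHR-expressing cells loaded with fluo-8 calcium dye were read kinetically (ex 480/em 530) during compound addition, then stimulated with an EC20 of TRH (10 nM final). Enhancement of the Gq-mediated intracellular calcium response was scored.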
D1 PAM: enhances dopamine response at the human D1 receptor. HEK293 TREx D1 cells, calcium flux, dopamine EC20 potentiation. potentiation, % at 10 µM. actives 0.036% (n = 360,000). AID 504651; in the data active means potentiation above about 30%
Each line names hits and unclear results; the compound was inactive in the other large screens; ! = a repeat was not active. In the library only some 4.6% were active in any assay of this set; here they are far more common. Unless noted, no stated cut-off is given here; in the data, active means activation above about 30%; inactive means the rest.

CCc1ccc2oc(=O)cc(CN3CCN(CCO)CC3)c2c1	D1 antag -50
COc1ccc(S(=O)(=O)NNC(=O)c2ccccc2-n2cccc2)cc1	D1 antag -61.1
CCCCNC(=O)/C=C/c1ccc(OC)c(Br)c1	D1 antag -30
CCc1ccc(NC(=O)CSC2=C(C#N)C(c3ccco3)C3=C(CCCC3=O)N2)cc1 (stereo unspecified)	D1 antag -60.7
COc1ccc(C(=O)N/C(=C\c2ccc([N+](=O)[O-])cc2)C(=O)NC(CCSC)C(=O)O)cc1 (stereo unspecified)	D1 antag -33, D1 agonist 111
COc1ccc(CNC(=O)c2cnc(N3CCCC3)nc2C)c(OC)c1	none
CCOC(=O)COc1ccc2c(=O)c(-c3ccc(OC)c(OC)c3)c(C(=O)OCC)oc2c1	D1 antag -45
CC(=O)c1cccc(NC(=O)N2CCN(S(C)(=O)=O)CC2)c1	TRHR enhancer 34
COc1ccccc1/C=C/CN1CCC(Oc2cc(C(=O)NC3CC3)ccc2OC)CC1	D1 antag -73.0
COc1ccc(COC(=O)Nc2cc3c(C(F)(F)F)nn(C)c3s2)cc1	TRHR enhancer 30
Cc1nn(-c2ccc(C(=O)O)cc2)c2c1C(=O)CC(C)(C)C2	none
COc1ccc(C(=O)Nc2cccc(NC(=O)c3cccs3)c2)cc1	D1 antag -31.5
CCCCn1c(NC(=O)c2ccccc2Cl)c(C#N)c2nc3ccccc3nc21	D1 antag -39
C=CCn1c(=O)/c(=C/c2ccc(C)o2)s/c1=C(/C#N)C(=O)c1ccccc1	D1 agonist 58
CC(C)[C@H](NC(=O)OCc1ccccc1)C(=O)OCC(=O)NCCc1ccccc1	none
O=C(Cc1ccc(F)cc1)N1CCN(c2ccc([N+](=O)[O-])cc2)CC1	D1 antag -55
CC1CN(S(=O)(=O)c2ccc(C(=O)OCc3ccc(C#N)cc3)cc2)CC(C)O1 (stereo unspecified)	D1 agonist 34 (no result: D1 PAM)
CC(=O)c1ccc(-c2csc3ncnc(Sc4nnnn4C)c23)cc1	none
CC(=NCCc1ccccc1)C1=C(O)CCC1=O	none
Cc1ccc(OC(C)C(=O)N2CCN(CCc3ccccn3)CC2)cc1C (stereo unspecified)	none
Brc1ccc(-c2nn3c(Cc4ccccc4)nnc3s2)o1	none
Nc1[nH]n2c(=O)cc(-c3ccccc3)nc2c1N=Nc1ccccc1	D1 antag -37.9
Cc1ccccc1NCC(=O)N/N=C/c1ccc([N+](=O)[O-])cc1	D1 antag -43
Cc1sc2ncn(CC(=O)Nc3ccc(C(C)C)cc3)c(=O)c2c1S(=O)(=O)N1CCN(c2ncccn2)CC1	D1 antag -60.8
CC(=O)N1CCc2c(sc3c2c(=O)n(-c2ccccc2)c(=O)n3CC(=O)c2ccc(F)cc2)C1	none
O=c1[nH]c(CN2CCN(C/C=C/c3ccccc3)CC2)nc2ccccc12	none
Cc1ccc(C(=O)NCCC(=O)N2CCOCC2)cc1	D1 antag -36.9
Cc1cc(Nc2cccc(Cl)c2)c2ccccc2n1	D1 antag -65
CCCCN(CC)S(=O)(=O)c1ccc(C(=O)Nc2nnc(-c3cccs3)o2)cc1	D1 agonist 39.8
Cc1cc(Cl)cc(C)c1OCCOCCNCc1ccccc1	D1 agonist 31.4
CCCOc1ccc(/C=N/NC(=O)c2ccc3c(c2)OCO3)c(OCCC)c1	D1 antag -42 (no result: D1 PAM)
COc1ccc(OC)c(/C=C/C(=O)N2CCCc3ccccc32)c1	none
O=C1CCCC2=C1C(c1ccco1)Nc1ccc3ccccc3c12 (stereo unspecified)	D1 antag -36
CCCCNc1cc(C)nc(NCc2ccccc2)n1	D1 antag -52, D1 agonist 61
O=C(CCCn1c(=O)c2cccn2c2cccnc21)Nc1ccccc1C(F)(F)F	none
CC(C)CC(=O)NCC(c1ccc2c(c1)OCO2)N1CCN(c2ccccc2F)CC1 (stereo unspecified)	none
Cc1c(C(=O)N2CCOCC2)sc(NC(=O)c2ccc3c(c2)OCO3)c1C#N	D1 antag -33.8
O=[N+]([O-])c1ccc(N2CCN(Cc3ccc([N+](=O)[O-])o3)CC2)cc1	D1 antag -33
O=C(Cn1ncc2c3ccccc3n(Cc3ccccc3)c2c1=O)NCCCN1CCCCC1	none
CC(CCc1ccc(O)cc1)N(C)CCc1ccccc1 (stereo unspecified)	D1 antag -51.9
CC(=O)c1ccc(NC(=O)N2CCN(c3cccc(Cl)c3)CC2)cc1	D1 antag -51
CCC(Sc1nc(C)cc(=O)[nH]1)C(=O)Nc1nc2c(s1)CCCC2 (stereo unspecified)	none
Cc1ccc(-c2nc3c(Cl)cc(Cl)cc3c(=O)n2O)cc1	none
COC(=O)c1c(NC(=O)c2ccco2)sc2c1CCN(C(C)C)C2	D1 agonist 32.7
CS(=O)(=O)c1ccc(Cl)c(NC(=O)CCl)c1	none
COc1cc(O)c(C(CCN2CCCC2)c2ccc(N(C)C)cc2)c(OC)c1 (stereo unspecified)	none
Cc1nn(CC(=O)NCCc2ccco2)c(=O)c2nn(-c3ccccc3)c(C)c12	none
O=C(COc1ccccc1Cl)Nc1ccc(S(=O)(=O)Nc2ccccn2)cc1	none
CN1CCN(CCCNC(=O)c2cnn(-c3ccccc3)c2C2CCN(C(=O)OC(C)(C)C)CC2)CC1	none
CC(=O)Nc1cccc(C(=O)OCC(=O)NC(=O)c2ccccc2)c1	none
CCCC[C@]12Cc3c(ccc4ccccc34)C(O1)C1=C(O2)C(=O)c2ccccc2C1=O	none
COC(=O)c1c(SC)nc2ccccc2c1OCc1cc(C)ccc1C	D1 agonist 30.8
CCOc1cc(/C=C2\SC(=S)N(Nc3ccccc3)C2=O)ccc1O	D1 antag -47.2, D1 agonist 39.7, TRHR ag 34.7
Cc1ccc(C)c(N2CCN(S(=O)(=O)c3cnc(N)nc3)CC2)c1	none
CCOC(=O)c1cnc(-c2ccccc2)nc1-c1ccccc1	none
CCOc1cc(CNCCO)cc(Br)c1OCc1ccccc1	none (no result: D1 antag)
COc1ccc(Cl)cc1NC(=O)CCCn1c(C)c2cnn(-c3ccccc3)c(=O)c2c1C	D1 antag -78.6
CNC(=O)C1CCN(Cc2cc3ccccc3n2Cc2ccccc2C)CC1	none
Cc1c(C(=O)N(C)C)sc2c1c(=O)n(-c1ccc(F)cc1)c(=O)n2Cc1ccccc1C#N	none
O=C(Nc1ccc(Cl)cc1)NC1CCCCC1	none
CCOc1ccc(NC(=O)C(=O)NCC(c2cccnc2)N2CCc3ccccc32)cc1 (stereo unspecified)	none
Cc1ccc(NC(=O)COC(=O)C2CC3C=CC2C3)cc1S(=O)(=O)N1CCCCC1 (stereo unspecified)	none
CCC(=O)N1CCN(c2cc(N3CCN(C)CC3)c(F)cc2[N+](=O)[O-])CC1	none

Screening results from PubChem.
